PMP22 txn – PMP22 gene transcription modulation. S16 Pmp22-F2sN Schwann cells, FLuc/NLuc coincidence luminescence, 24 h. Potency, µM (doses to about 57.5 µM), inactives show at the top dose activity change, negative = inhibition, most hits filed as inhibitors. actives 2% (n = 43,000); active = clear falling dose curves in both reporters; inconclusive = both reporters move, but less clearly or upward; inactive = either reporter flat; the % is the NLuc reporter signal; also: potency is read from the fitted curve at half-maximal effect; % is scaled to controls: 0 for no effect and ±100 for the full control effect
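S16(c9) Schwann cells with FLuc/NLuc coincidence reporter in the Pmp22 3' UTR; compounds pin-transferred, 24 h at 37C. Dual-luciferase read: FLuc first, then NLuc after Stop&Glo, each 10 min at room temperature.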
FH mod – Identification of activators of human fumarate hydratase by quantitative high-throughput screening; Fumarate hydratase, mitochondrial (Homo sapiens), P07954; FH coupled MDH/diaphorase resazurin fluorescence, 15 min; Potency, µM (highest dose often 79.9 µM), without a hit: at the highest dose activity change, negative = inhibition, actives largely listed as inhibitors; actives 0.22% (n = 54,000); AID 1347055, 2019; also: potency is read from the fitted curve at half-maximal effect; % is scaled to controls: 0 for no effect and ±100 for the full control effect; the screen sought activators but most active calls are inhibition curves; nearly all actives have a fitted effect of over 45% in size
Target sequence (P07954 whole entry, looked up): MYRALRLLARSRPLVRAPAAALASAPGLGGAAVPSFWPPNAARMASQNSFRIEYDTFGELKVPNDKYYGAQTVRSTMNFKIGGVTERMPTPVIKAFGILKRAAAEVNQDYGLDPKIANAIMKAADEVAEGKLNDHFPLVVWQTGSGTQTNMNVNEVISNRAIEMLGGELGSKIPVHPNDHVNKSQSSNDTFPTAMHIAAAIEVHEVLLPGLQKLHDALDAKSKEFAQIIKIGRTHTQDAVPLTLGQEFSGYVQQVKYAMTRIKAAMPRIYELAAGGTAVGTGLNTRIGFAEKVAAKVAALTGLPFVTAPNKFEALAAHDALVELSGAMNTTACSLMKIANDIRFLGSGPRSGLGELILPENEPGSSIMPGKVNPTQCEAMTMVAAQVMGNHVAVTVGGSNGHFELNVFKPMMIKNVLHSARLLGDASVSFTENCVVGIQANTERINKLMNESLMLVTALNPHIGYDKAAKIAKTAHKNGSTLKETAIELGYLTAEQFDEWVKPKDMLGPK
HTT-AS act – activators of huntingtin-antisense promoter activity; actives 0.24% (n = 48,000); Potency, µM (highest dose often 57.5 µM), without a hit: at the top dose activity change, positive = activation, actives largely listed as activators; HEK293 HTT-AS promoter firefly luciferase reporter, 24 h; response scale: percent change from vehicle, -100% = no light; AID 1508624; also: potency is read from the fitted curve at half-maximal effect; nearly all actives have a fitted effect of over 55% in size
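Quantitative HTS used concentration series of up to 57.5 uM final on HEK293 luciferase reporter cells, 24 h at 37 degrees C. Readout was Dual-Glo firefly luminescence.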
pS6 MEF inh – reduces mTORC1 signaling in Tsc2 and p53 null MEF cells; Tsc2-/- p53-/- MEF, phospho-rpS6 immunofluorescence/PI, 24 h; Potency, µM (top dose mostly 38.3 µM), for the others: top-dose activity change, negative = inhibition, hits mostly inhibitors; actives 0.78% (n = 44,000); AID 493208;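 also: potency is read from the fitted curve at half-maximal effect; plate controls were DMSO for no effect and rapamycin for full effect; nearly all actives have a fitted effect of over 50% in size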
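Tsc2-/-, p53-/- mouse embryonic fibroblasts (empty-vector line) exposed to compound 24 hrs at 37 C, fixed, immunostained for phospho-rpS6 and counterstained with propidium iodide. Acumen laser scanning gives % positive cells from Alexa 488/PI ratio, thresholded using 7.5 nM rapamycin; PI count gives viability.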
HTT promoter inh – inhibitors of huntingtin promoter activity. HEK293 HTT promoter firefly luciferase reporter, 24 h. Potency, µM (top dose mostly 57.5 µM), without a hit: at the top dose activity change, negative = inhibition, usual class: inhibitors. actives 0.93% (n = 48,000). AID 1508623; also: potency is read from the fitted curve at half-maximal effect; nearly all actives have a fitted effect of over 50% in size
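Firefly luciferase signal from promoter-reporter HEK293 cells was scaled between vehicle (0%) and zero RLU (-100%). Compounds were tested at final concentrations of up to 57.5 uM over 24 h at 37 degrees C. PTC124 at 50 uM final served as control inhibitor.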
S16 F2sN tox – S16 Schwann cell cytotoxicity | S16 Pmp22-F2sN Schwann cells viability, CellTiter-Glo, 24 h | Potency, µM (top dose mostly 57.5 µM), without a hit: at the highest dose activity change, negative = cytotoxicity, most hits filed as cytotoxic | actives 0.48% (n = 43,000) | AID 1508642; also: potency is read from the fitted curve at half-maximal effect; % is scaled to controls: 0 for no effect and ±100 for the full control effect; nearly all actives have a fitted effect of over 65% in size
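Viability was measured by CellTiter-Glo luminescence (15 min, room temperature). This followed 24 h at 37 °C of compound exposure (23 nL pin transfer) in S16 Pmp22-F2sN Schwann cells, 500-1,000 per well.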
NLuc sat counter – NanoLuc enzyme inhibition artifact for PMP22 screen | shares compounds with PMP22 txn | Secreted NLuc enzyme (filtered S16 cell medium), Nano-Glo luminescence | Potency, µM (top dose mostly 57.5 µM), without a hit: at the top dose activity change, negative = inhibition, hits mostly inhibitors | actives 4% (n = 690); also: potency is read from the fitted curve at half-maximal effect; % is scaled to controls: 0 for no effect and ±100 for the full control effect
NLuc Km ctr – counter-screen for PMP22 expression modulators: NanoLuc inhibition at Km; shares compounds with PMP22 txn; actives 5% (n = 690); secreted NLuc enzyme, coelenterazine luminescence, Km conditions; Potency, µM (top dose mostly 57.5 µM), for inactives: top-dose activity change, negative = inhibition, most hits filed as inhibitors; also: potency is read from the fitted curve at half-maximal effect; % is scaled to controls: 0 for no effect and ±100 for the full control effect
FLuc ctr PMP22 – inhibits firefly luciferase, PMP22 counter-screen | shares compounds with PMP22 txn | purified P. pyralis FLuc, luminescence, 10 min | Potency, µM (titrated, usually from 57.5 µM), without a hit: at the highest dose activity, negative = inhibition, actives largely listed as inhibitors | 690 tested, under 10 active; also: % of control where 0% means no effect
S16 viab conf – confirmation of cytotoxicity in S16 Pmp22-F2sN Schwann cells (luciferase reporters placed in the Pmp22 gene); shares compounds with PMP22 txn; S16 Schwann cells viability, CellTiter-Glo ATP luminescence, 24 h; Potency, µM (titrated, usually from 57.5 µM), for the others: at the highest dose activity change, negative = viability loss, usual class: cytotoxic; actives 7% (n = 690); also: potency is read from the fitted curve at half-maximal effect; % is scaled to controls: 0 for no effect and ±100 for the full control effect
PMP22 txn cnf – confirmation of modulators of PMP22 gene transcription in S16 cells | shares compounds with PMP22 txn | S16 Schwann cells Pmp22-F2sN, dual luciferase, 24 h | Potency, µM (highest dose often 57.5 µM), without a hit: at the top dose activity change, negative = inhibition, actives largely listed as inhibitors | actives 22% (n = 690); active = clear falling dose curves in both reporters; inconclusive = both reporters move, but less clearly or upward; inactive = either reporter flat; the % is the FLuc reporter signal; also: potency is read from the fitted curve at half-maximal effect
PMP22 HiBiT cnf – rat PMP22 protein level modulation, confirmatory | 95 tested, under 10 active | AID 1508647 | shares compounds with PMP22 txn | Potency, µM (doses to about 27.9 µM), without a hit: at the top dose activity change, negative = inhibition, most hits filed as inhibitors | S16 Schwann cells Pmp22-HiBiT, luminescence, 48 h
Target sequence (P25094 whole entry, looked up): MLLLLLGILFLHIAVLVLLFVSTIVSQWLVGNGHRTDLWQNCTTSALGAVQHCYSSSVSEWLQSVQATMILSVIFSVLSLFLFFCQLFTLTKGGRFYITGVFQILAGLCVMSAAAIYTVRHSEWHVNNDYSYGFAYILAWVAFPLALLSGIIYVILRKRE
* hit, by the source's call; ? = inconclusive; . = not tested or not shown; [ ] = dose if it differs, or a comment. Hits are enriched below; roughly 3.3% of the tested compounds scored in any of these assays. Unless noted, calls follow the shape of the dose curve; as a rule, active = well fitted curve in the direction sought with a large enough effect; inconclusive = small, poorly fitted or top-dose-only effect, or another doubt; inactive = no such curve, though single readings can be large; an effect the other way counts as inactive or inconclusive.

SMILES	PMP22 txn	FH mod	HTT-AS act	pS6 MEF inh	HTT promoter inh	S16 F2sN tox	NLuc sat counter	NLuc Km ctr	FLuc ctr PMP22	S16 viab conf	PMP22 txn cnf	others
Cc1[nH]c2ccccc2c1C1(O)C(=O)N(Cc2ccccc2)c2ccc(Br)cc21 (centres undefined)	16µM*	?	-28%	?	-19%	-9%	-16%	?	-1%	?	?
CC(=O)O[C@@H]1C[C@@]23C[C@@]24CC[C@H](O[C@@H]2OC[C@H](O)[C@H](O)[C@H]2O)C(C)(C)[C@@H]4CC[C@H]3[C@]2(C)[C@@H](O)C34O[C@H](C[C@@H](C)[C@@H]3[C@@]12C)[C@@H](C(C)(C)O)O4	.	-1%	.	.	.	.	.	.	.	.	.
CN1C(=O)c2ccccc2Sc2ccc(NC(=O)COc3ccccc3)cc21	12µM*	-30%	-48%	-19%	?	-27%	?	?	0%	-8%	-32%
CC(C)c1ccc(OCC(=O)Nc2cc(-c3nc4ncccc4o3)ccc2Cl)cc1	13µM*	2%	-15%	0%	-4%	21%	-5%	5%	-9%	3%	?
CNCc1ccc(C)c(NC(=O)c2ccc(Nc3nc(-c4ccccc4)c4ccccc4n3)cc2)c1	.	7%	.	.	.	.	.	.	.	.	.
C=C[C@H]1[C@H](O[C@@H]2O[C@H](CO)[C@@H](O)[C@H](O)[C@H]2O)OC=C(C(=O)OC)[C@H]1C[C@@H]1c2cc(O)c(O)cc2CCN1C(C)=O	.	8%[20.6 µM]	.	.	.	.	.	.	.	.	.
COc1ccc(C2Oc3nc(SC)nnc3-c3ccccc3N2C(C)=O)cc1 (centres undefined)	?	0%	-14%	9%	-27%	1%	.	.	.	.	.
CCn1c(CN2CCCCC2)nc2cc(NC(=O)COc3ccccc3C(C)(C)C)ccc21	14µM*	10%	-25%	-1%	-35%	2%	-11%	2%	1%	1%	?
Cc1ccc(Nc2c3c(nc4ccccc24)CCC3)cc1F	16µM*	-15%	-51%	-4%	?	-15%	-11%	?	5%	-27%	?
COC1(c2sc3c(N4CCOCC4)nc(-c4cnc(N)nc4)nc3c2C)COC1	.	-5%	.	.	.	.	.	.	.	.	.
Cc1cccc(N2CCN(C(=O)C3CCN(S(=O)(=O)c4ccc5c(c4)oc(=O)n5C)CC3)CC2)c1C	20µM*	-14%	-43%	0%	?	-15%	-5%	3%	2%	-15%	-28%
COc1ccc(OC)c(NC(=O)CSc2c3c(nc4cc(Cl)ccc24)CCCC3)c1	?	?	-12%	3%	4%	?	.	.	.	.	.
Cn1c(=O)n(-c2ccc(C(C)(C)C#N)cc2)c2c3cc(C#Cc4cccnc4)ccc3ncc21	.	6%[53.3 µM]	.	.	.	.	.	.	.	.	.
CC(C)CCNC(=O)CSc1c2c(nc3ccc(Cl)cc13)CCCC2	14µM*	-4%	-47%	?	-21%	?	?	-13%	4%	-2%	?
CCOc1ccc(NC(=O)c2cc3sc(Cl)cc3n2CC)cc1	12µM*	6%	1%	-1%	-16%	-28%	2%	2%	1%	-6%	?
COc1ccc(OC)c(NC(=O)c2c(NCc3sccc3C)sc3c2CCCCC3)c1	11µM*	-6%	8%	-14%	-8%	-10%	?	14µM*	-11%	?	-24%
CCOc1ccccc1CNC(=O)CSc1nnc(C)c2c(C)n(-c3ccccc3)nc12	-27%	19%	-24%	-12%	-13%	0%	.	.	.	.	.
COc1ccc(NC(=O)c2nc(S(=O)(=O)Cc3ccc(C)cc3)ncc2Cl)cc1	11µM*	-12%	-29%	3.7µM*	24%	?	-11%	-15%	3%	?	5.8µM*	PMP22 HiBiT cnf=-9%
COc1ccccc1CNC(=O)CCCCn1c(=O)c2ccccc2n(Cc2ccccc2C)c1=O	14µM*	-3%	-31%	-8%	-30%	-4%	-16%	?	2%	-26%	?
COc1ccc(-c2cc3nc(C)c(CCC(=O)N4CCN(c5ccccc5F)CC4)c(C)n3n2)c(OC)c1	?	?	-12%	1%	-13%	18%	.	.	.	.	.
Cc1ccc(CN(Cc2cccn2-c2nnc(N3CCCC3=O)s2)C(=O)Nc2ccccc2C(F)(F)F)cc1	19µM*	-10%	-59%	0%	?	?	?	?	0%	-2%	-22%
COc1ccc(NC(=O)Cn2c(=O)n(CCC(=O)NCc3ccccc3OC)c(=O)c3ccccc32)cc1Cl	15µM*	3%	-13%	-5%	-10%	8%	-5%	3%	6%	-19%	13µM*	PMP22 HiBiT cnf=?
CCOc1ccc(NC(=O)CSc2oc(-c3cccs3)nc2S(=O)(=O)c2ccc(C)cc2)cc1	?	-16%	-11%	0%	-6%	-7%	.	.	.	.	.
